# Shown are actives, neighbours in structure and some others; about 3.7% of the full set was active somewhere.
# Wnt act: Wnt/beta-catenin pathway activation | Wnt/beta-catenin reporter cell assay, activator, plate reader | activation, % at 9.35 µM | 300,000 tested, 1.2% active | AID 743398; in the data active = activation above about 30%, passing the limit was not always enough; inconclusive = no clear call, values can overlap the other calls;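 also: 0% = neutral control wells and 100% = positive control wells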
# AF4-AF9 inh: blocks AF4 peptide binding to human AF9; P42568; AlphaScreen, biotin-AF4 peptide binding to FLAG-AF9; inhibition, % at 10 µM; 350,000 tested, 0.47% active; AID 651704;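 active = every replicate reaching a set inhibition limit, whatever the replicate mean, cut at about 25% in these data; inconclusive = mean inhibition reaches that limit but some replicates miss it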;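 also: 0% = plate neutral control median and 100% = total signal loss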
# Target sequence (P42568 whole entry, looked up): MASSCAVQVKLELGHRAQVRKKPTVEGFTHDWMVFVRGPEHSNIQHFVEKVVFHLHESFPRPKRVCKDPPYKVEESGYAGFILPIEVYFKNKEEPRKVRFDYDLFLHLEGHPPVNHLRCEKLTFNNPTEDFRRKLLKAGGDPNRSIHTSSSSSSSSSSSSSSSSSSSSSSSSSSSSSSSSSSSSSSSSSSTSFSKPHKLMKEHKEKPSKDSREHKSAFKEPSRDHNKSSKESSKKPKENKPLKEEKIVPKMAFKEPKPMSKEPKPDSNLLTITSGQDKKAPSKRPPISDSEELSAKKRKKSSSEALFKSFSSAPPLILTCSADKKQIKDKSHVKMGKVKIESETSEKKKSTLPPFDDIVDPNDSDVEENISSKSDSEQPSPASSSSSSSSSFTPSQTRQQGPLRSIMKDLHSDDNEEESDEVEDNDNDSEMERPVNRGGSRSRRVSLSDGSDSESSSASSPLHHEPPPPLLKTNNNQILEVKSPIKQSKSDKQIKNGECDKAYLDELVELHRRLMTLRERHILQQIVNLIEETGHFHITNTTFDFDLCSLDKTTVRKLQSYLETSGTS
# esBAF inh: SWI/SNF esBAF complex inhibition; mouse ES cells, Bmi1-luciferase knock-in reporter, 24 h; 100% = twice the neutral-well signal; reporter increase, % at 12.5 µM; 350,000 tested, 2% active; in the data active = activation above about 40%; inconclusive = no clear call, values can overlap the other calls;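 also: 0% = median of the plate's neutral control wells and 100% = double that signal; a rise in the Bmi1 reporter signal indicates esBAF inhibition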
# Ecoli rRNA inh: inhibitors of bacterial rRNA selective over humanized ribosomes; E. coli WT GFP vs humanized-ribosome RFP mutants, fluorescence, 24 h; hits give low values; DMSO median 0, no signal -100; GFP signal change (wild-type ribosome), % (no concentration beside the values); 350,000 tested, 1.6% active; AID 720706;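 active = significant combined selectivity score with lowered wild-type GFP, culture density cut under 30%, mutant RFP and density less affected; inactive = any of these conditions unmet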
# MITF TRPM1 HTS: increases MITF-driven TRPM1 promoter luciferase signal; AID 588334; activation, % at 12.5 µM; 300,000 tested, 0.75% active; SK-MEL-5 TRPM1-promoter luciferase, 24 h; % of positive control, neutral wells = 0;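 active = mean activation of at least 80% with every replicate also reaching 80%; inconclusive = mean reaches 80% but some replicate falls short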;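 also: 0% = neutral control wells and 100% = parthenolide positive control wells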
# An asterisk follows results filed as active; ? = inconclusive; . = no result given.
SMILES,Wnt act,AF4-AF9 inh,esBAF inh,Ecoli rRNA inh,MITF TRPM1 HTS
Cc1ccc(-c2ccc(=O)n(CC(=O)NCC3COCCO3)n2)cc1 (stereo not drawn),0,0,-1,4,-2
O=C(NCc1cccnc1)c1cc(-c2ccccc2)on1,.,.,47*,.,19
S=C(NCCCN1CCOCC1)N1CCN(c2ccccc2)CC1,-1,1,-1,5,.
C=CCN(CC(=O)Nc1cccnc1)S(=O)(=O)c1ccc(Cl)cc1,37*,1,4,.,-3
Cc1csc(NC(=O)COc2ccc3c(c2)CCC3)n1,20,3,64*,.,78
CCOC(=O)Cc1csc(NC(=O)/C=C/c2cccc(Br)c2)n1,0,-1,16,4,-2
CC(OC(=O)c1ccco1)C(=O)Nc1nc(-c2ccccc2)cs1 (stereo not drawn),7,-2,48*,-8,89*
COc1ccc2cc3c(N)c(C(=O)NCc4ccco4)sc3nc2c1,.,.,72*,.,65
CCOc1ccc(NC(=O)CNC(=O)Cc2ccccc2)cc1,1,1,-6,6,-4
CC1CCN(Cc2nc(-c3ccccc3)no2)CC1,.,.,55*,.,.
CCOC(=O)CCCCC(=O)c1[nH]c(=O)[nH]c1C[n+]1ccc(C)cc1,0,8,-3,14,1
O=C(NN=Cc1ccc2c(c1)OCO2)c1ccccc1,63*,1,8,.,67
CC(C)(C)Cc1nnc(NC(=O)c2ccc3c(c2)OCO3)s1,15,1,46*,3,68
Cn1cc(CCCC(=O)NCc2ccc(F)cc2)c2ccccc21,2,2,-1,-37*,-7
O=C(COC(=O)c1ccccc1Cl)NC1CCCCCC1,-4,0,69*,-10,56
C[C@@H]1CN([C@H](C)CO)C(=O)c2cc(N(C)C)ccc2O[C@@H](C)CCCCO[C@H]1CN(C)Cc1ccc(C(F)(F)F)cc1,.,33*,-2,-3,.
Oc1ccc(/C=N/N2CCCCC2)c(O)c1O,-1,-13,-4,14,-7
O=C1c2ccccc2NC(c2ccc(-c3cccc(F)c3)o2)N1O (stereo not drawn),46*,12,84*,4,?
CC(C)n1c(O)c(N=Nc2ccc(Cl)c(C(=O)O)c2)c2ccccc21,4,4,7,-18*,0
Cn1c(SCC(=O)NC2CCCC2)nnc1-c1cccs1,-2,0,-4,6,-4
O=C(CN1CCCC1)Nc1nc(-c2ccc3c(c2)CCN3C(=O)c2ccccc2F)cs1,.,.,20,.,9
COc1ccc(OC)c(NC(=O)c2cc3ccccc3cc2OC)c1,3,0,13,-22,29
CCC1CCCCN1c1nc2c(C=O)c(C)nn2c2ccccc12 (stereo not drawn),-2,.,.,.,-6
O=C(CSc1ccc(-c2cccs2)nn1)N1CCCCC1,.,.,33,.,12
COc1cccc(C=NNc2nc3ccccc3s2)c1OC,51*,-1,.,-4,43
SMILES,Wnt act,AF4-AF9 inh,esBAF inh,Ecoli rRNA inh,MITF TRPM1 HTS
CCCN1C(=O)/C(=C/c2ccc(N3CCCC3)c(C)c2)NC1=S,7,.,4,.,18
O=c1c2ccccc2nc(COc2ccccc2)n1/N=C/c1c[nH]c2ccccc12,1,-14,.,5,10
CC(C)(C)c1csc(NC(=O)C2=COCCO2)n1,53*,4,.,-9,77
CC1(C(=O)NS(=O)(=O)c2ccc(C#N)cc2)CCN1C(=O)C1(c2ccc(Cl)cc2)CCC1 (stereo not drawn),-3,-2,7,-9,.
O=C(NCc1ccc(Cl)cc1)c1n[nH]c([N+](=O)[O-])c1Cl,5,-4,.,-15*,0
Clc1ncnc2scc(-c3ccccc3)c12,-20,.,8,.,-13
COc1ccc(CCNC(=O)CO/N=C/c2cc3c(cc2Br)OCO3)cc1OC,-1,1,-5,-36*,2
Cc1ccc(NCCN(C)C)c2c(=O)c3cc(O)ccc3sc12,3,39*,.,-56,-93
COc1cccc(OCc2cc(C(=O)N(C)CCC3CCCCO3)no2)c1 (stereo not drawn),7,-12,35,0,34
O=C(CSc1nnnn1C1CCCCC1)Nc1cccc(NC(=O)c2ccco2)c1,60*,.,8,.,11
C[C@@H]1CN([C@@H](C)CO)C(=O)c2cc(/C=C/c3ccccc3)cnc2O[C@@H]1CN(C)C(=O)c1ccccc1,.,3,-1,-3,.
O=C(C[C@@H]1CC[C@@H]2[C@H](COC[C@H](O)CN2C(=O)c2ccccc2F)O1)NCc1ccc(-c2ccccc2)cc1,.,1,0,-13,.
O=C(O)c1cccc(S(=O)(=O)N2CCOCC2)c1,0,5,-3,16,-7
COc1ccccc1N(C(=O)c1cncc(Br)c1)c1nc(-c2ccc(C)cc2)cs1,-15,-3,.,4,14
CN(C)C=Nc1ccc2nc3c(cc2c1)[nH]c1ccccc13,39*,11,3,-8,68
COc1ccc2c3c(n(C)c2c1)[C@@H](CO)N(Cc1ccc2c(c1)OCO2)CC31CN(C)C1,.,20,.,1,.
CCc1nc(NCc2cccnc2)c2oc3ccccc3c2n1,-2,.,-8,.,-6
O=C(Oc1cccc(/C=N/NC(=O)c2ccccn2)c1)c1ccc([N+](=O)[O-])cc1,34*,-16,-36,1,38
CC(=O)Nc1cccc(-c2cc(NC(C)=O)c3ncc(-c4ccc(F)cc4)n3c2)c1,-1,-9,6,3,.
COc1ncccc1-c1nnn(-c2ccccc2Br)n1,16,-3,22,-14,16
OC(c1ccc(Cl)cc1)c1ncc(-c2cccc(F)c2)[nH]1 (stereo not drawn),-4,5,.,-5,.
CN(C)CCN1CC(O)=C(c2nc3ccccc3s2)C1=N,-1,-6,8,3,4
CN1CCSc2ccc(C(=O)Nc3cc(F)ccc3F)cc21,43*,-11,13,3,97*
COCC(=O)N1CC2(CN(C(=O)c3ccccn3)C2)c2c(n(C)c3cc(OC)ccc23)[C@@H]1CO,.,-6,.,2,.
Cc1ccc(-n2c(CCC(=O)O)ccc2-c2cccs2)cc1,-1,-11,38,-28*,2
SMILES,Wnt act,AF4-AF9 inh,esBAF inh,Ecoli rRNA inh,MITF TRPM1 HTS
CCN1CCN(c2c(Cl)cccc2NC(=O)c2ccc([N+](=O)[O-])o2)CC1,0,1,-12,-17*,-101
CNC(CC(C)C)C(=O)NC1C(=O)NC(CC(N)=O)C(=O)NC2C(=O)NC3C(=O)NC(C(=O)NC(C(=O)O)c4cc(O)cc(O)c4-c4cc3ccc4O)C(O)c3ccc(c(Cl)c3)Oc3cc2cc(c3OC2OC(CO)C(O)C(O)C2OC2C[C@](C)(N)C(O)C(C)O2)Oc2ccc(cc2Cl)C1O (stereo partly drawn),-5,2,-5,-15,5
O=C(c1cc2ccccc2[nH]1)N1CCOCC1,36*,.,.,.,-23
CCC(C)(O)c1cnc(CC(C)C)c(=O)n1O (stereo not drawn),-1,-6,-6,.,.
COc1ccc(NC(=O)N(C)C[C@H]2OCCCC[C@@H](C)Oc3ccc(NS(=O)(=O)c4ccc(C)cc4)cc3C(=O)N([C@@H](C)CO)C[C@H]2C)cc1,.,0,2,1,.
O=C(CSc1nc(C2CCCCC2)nc2ccccc12)N1CCCC1,-3,-1,.,-18*,2
Cc1nn(C)c(C)c1/C=C/C(=O)c1cccs1,39*,.,19,.,.
COc1ccc(NS(=O)(=O)c2cn(C)c(=O)n(C)c2=O)cc1,42*,-18,1,8,-8
COC(=O)C1=C(C)N(Cc2ccccc2C(F)(F)F)C(=NCc2ccc3c(c2)OCO3)NC1c1ccc(F)cc1 (stereo not drawn),-9,.,.,-46,.

# High-throughput results (PubChem)
